TGFb inhibitor – qHTS for Inhibitors of TGF-b; HepG2 CAGA-GFP TGF-b/SMAD3 reporter, GFP fluorescence, 18 h; TGF-beta stimulated, 500 pg/mL final; 410,000 compounds, 1.2% hits; AID 588855, 2011; Potency, µM (doses to about 46.1 µM), most hits filed as inhibitors; also: nearly all actives have a fitted effect of over 65% in size
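Read-out: total well GFP (ex488/em500-530) summed from mean per-cell fluorescence. Cells: HEPG2 CAGA-GFP, 1% FBS DMEM, 18 h at 37 degrees C with 500 pg/mL final TGF-beta. Unstimulated wells served as the full-inhibition control; stimulated DMSO wells = 0%.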
HT1080 IDH1KD tx – qHTS for induction of synthetic lethality in tumor cells producing 2HG: qHTS for the HT-1080-IDH1KD cell line. HT-1080 IDH1 knockdown viability, ATP luminescence, 48 h. Potency, µM (series often up to 46.1 µM), most hits filed as cytotoxic. 360,000 compounds, 2% hits. AID 686971, 2013
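% activity derives from luminescence (CellTiter-Glo), normalised to DMSO and no-cell wells. HT-1080-IDH1KD cells, 750/well, had 48 h compound exposure at 37 °C.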
HepG2 tox – qHTS for Inhibitors of TGF-b: Cytotox Counterscreen; HepG2 CAGA-GFP viability, ATP luminescence, 18 h; Potency, µM (series often up to 46.1 µM), actives largely listed as cytotoxic; 410,000 compounds, 0.76% hits; AID 588856, 2011
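HepG2 CAGA-GFP cells (1000/well, DMEM with 1% FBS) received compound, then TGF-beta at 500 pg/mL final, and were incubated 18 hours at 37 degrees C. Viability was read by CellTiter-Glo luminescence. Media-only wells were set as complete cell-killing and DMSO as no toxicity.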
TDP1 cell CPT – qHTS for Inhibitors of human tyrosyl-DNA phosphodiesterase 1 (TDP1): qHTS in cells in presence of CPT | 420,000 compounds, 12% hits | Potency, µM (series often up to 46.2 µM), most hits filed as inhibitors | chicken DT40 Tdp1-/-;hTDP1 cells + 20 nM CPT, ATP luminescence, 48 h | AID 686979, 2013; also: nearly all actives have a fitted effect of over 55% in size
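Chicken DT40 Tdp1-/- cells stably complemented with human TDP1 were seeded at 400 cells/well in medium containing 20 nM camptothecin, exposed to pin-transferred compounds, and grown at 37 °C for at least 48 hr. Viability was read as ATP luminescence.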
DT40 TDP1 no CPT – qHTS for Inhibitors of human tyrosyl-DNA phosphodiesterase 1 (TDP1): qHTS in cells in absence of CPT; 420,000 compounds, 15% hits; Potency, µM (titrated, usually from 46.2 µM), usual class: inhibitors; AID 686978, 2013; DT40 Tdp1-/- hTDP1 cells, no CPT, ATP luminescence, 48 h; also: nearly all actives have a fitted effect of over 55% in size
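Cells were dispensed at 400 per well, compounds added by pin tool, plates incubated ≥48 hr at 37 °C, then CellTiter-Glo added for 30 min at room temperature before luminescence reading. Line: DT40 Tdp1-/- complemented with hTDP1; camptothecin omitted.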
HT1080NT lethal – qHTS for induction of synthetic lethality in tumor cells producing 2HG: qHTS for the HT-1080-NT fibrosarcoma cell line; HT-1080-NT fibrosarcoma viability, CellTiter-Glo ATP luminescence, 48 h; Potency, µM (highest dose often 46.1 µM), usual class: cytotoxic; 360,000 compounds, 1.6% hits;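 also: NT is the 2HG producing partner of a matched IDH1 knockdown line; nearly all actives have a fitted effect of over 55% in size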
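750 cells/well, RPMI + 5% FBS; 2 h settle, compound pin-transfer, 48 h at 37 degrees C. CellTiter-Glo 10 min RT, luminescence. Normalized to DMSO and media-only wells.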
Each line names hits and unclear results; the compound was inactive in the other large screens. Most compounds without a hit are left out; they make up all but 17% or so of the library. Calls follow the shape of the dose curve; as a rule, active = well fitted curve in the direction sought with a large enough effect; inconclusive = small, poorly fitted or top-dose-only effect, or another doubt; inactive = no such curve, though single readings can be large; an effect the other way counts as inactive or inconclusive.

CCOC(=O)C1=C(c2ccccc2)N=c2s/c(=C\c3cc(OC)c(OC)c(OC)c3)c(=O)n2C1c1cccs1 (configuration not stated)	TDP1 cell CPT inconclusive, DT40 TDP1 no CPT 6.5µM
O=C1[C@H](Oc2ccccc2)[C@@H](c2ccccc2)N1c1ccncc1	TGFb inhibitor inconclusive, HT1080 IDH1KD tx inconclusive, TDP1 cell CPT inconclusive, DT40 TDP1 no CPT 23µM
CC1CCC(NC(=O)Cn2cnc3sccc3c2=O)CC1 (configuration not stated)	none
COc1ccc(CN2CCN(C(=O)c3ccc(S(=O)(=O)NCc4ccco4)cc3)CC2)cc1F	TDP1 cell CPT 9.2µM, DT40 TDP1 no CPT inconclusive
Cn1c(SCC(=O)c2ccc3c(c2)Cc2ccccc2-3)nnc1-c1cccc(N)c1	TDP1 cell CPT inconclusive, DT40 TDP1 no CPT inconclusive
CC(=O)Nc1ccc(-c2nnc(SCC(=O)c3ccc4c(c3)Cc3ccccc3-4)n2C)cc1	HT1080 IDH1KD tx inconclusive, TDP1 cell CPT 13µM, DT40 TDP1 no CPT 11.6µM
CCC(=O)N1N=C(c2ccc(Cl)cc2)CC1c1ccco1 (configuration not stated)	TDP1 cell CPT 23.1µM, DT40 TDP1 no CPT 11.6µM
COc1cccc(NC(=O)COC(=O)C2CC3CCCC(C2)C3=O)c1 (configuration not stated)	none
COc1ccc(C(c2c(O)nc[nH]c2=O)c2c(O)nc[nH]c2=O)cc1	none
CC1Cc2ccccc2C[N+]1(C)CC(=O)c1cccc([N+](=O)[O-])c1 (configuration not stated)	DT40 TDP1 no CPT inconclusive (no result: HT1080 IDH1KD tx, HT1080NT lethal)
O=C(c1ccccc1-c1ncc[nH]1)N1CCc2c([nH]c3ccccc23)C1c1ccccn1 (configuration not stated)	TDP1 cell CPT inconclusive, DT40 TDP1 no CPT inconclusive
COc1ccc(Cl)cc1/C=N/NC(=O)c1c(-c2ccccc2)noc1C	none
C[C@@H](C(=O)Nc1ccc2ccccc2c1)[C@H]1C[C@]1(C)[C@H](NC(=O)c1cnccn1)c1ccccc1	TGFb inhibitor inconclusive, TDP1 cell CPT inconclusive, DT40 TDP1 no CPT inconclusive
O=C(Oc1cccc(/C=N/Nc2nc(Nc3ccccc3)nc(N3CCOCC3)n2)c1)c1ccco1	HT1080 IDH1KD tx inconclusive, TDP1 cell CPT 21µM, DT40 TDP1 no CPT 23µM
CN(C)c1ccc(CC(=O)N2CCCC(c3cc(C(=O)Nc4ccccc4)no3)C2)cc1 (configuration not stated)	TDP1 cell CPT inconclusive, DT40 TDP1 no CPT inconclusive
COc1ccc(OC)c2sc(N(CCCN(C)C)C(=O)CCS(=O)(=O)c3ccccc3)nc12	TGFb inhibitor inconclusive, HT1080 IDH1KD tx inconclusive, TDP1 cell CPT 1.46µM, DT40 TDP1 no CPT 0.651µM
CCCCCCCCCCCCCCCC[N+](C)(C)Cc1ccc(F)cc1	TGFb inhibitor inconclusive, TDP1 cell CPT 6.5µM, DT40 TDP1 no CPT 7.3µM
Cc1ccc(NC(=O)C2(c3ccccc3)CC2(Cl)Cl)cc1C (configuration not stated)	TGFb inhibitor inconclusive, TDP1 cell CPT inconclusive, DT40 TDP1 no CPT 16.4µM
CCN(CC)C(=O)c1c2c(nc3ccccc13)-c1ccccc1CC2	HT1080 IDH1KD tx inconclusive, TDP1 cell CPT inconclusive, DT40 TDP1 no CPT inconclusive
CC(CCC(=O)O)C1CCC2C3CC(O)[C@@H]4CC(O)CC[C@]4(C)C3CC[C@@]12C (some centres not stated)	none (no result: TGFb inhibitor, HT1080 IDH1KD tx, HepG2 tox, HT1080NT lethal)
O=C1NC(c2ccccc2)=C(c2ccc3ccccc3n2)C(c2ccccc2)N1 (configuration not stated)	TGFb inhibitor inconclusive, TDP1 cell CPT inconclusive, DT40 TDP1 no CPT 26µM
O=C(COc1ccc2c(-c3ccccc3)cc(=O)oc2c1)Nc1ccc(CCO)cc1	HT1080 IDH1KD tx inconclusive, TDP1 cell CPT 8.2µM, DT40 TDP1 no CPT 7.3µM
Cc1cc(C)c2c(c1)/C(=c1/sc3n(c1=O)CN(c1ccccc1)CN=3)C(=O)N2	HT1080 IDH1KD tx inconclusive, TDP1 cell CPT 10µM, DT40 TDP1 no CPT 16µM
O=C1CCCN1CC(O)CS(=O)(=O)Cc1ccc(Cl)c(Cl)c1 (configuration not stated)	none
CC(=O)c1c(C)[nH]c(C(=O)OCCOc2ccccc2)c1C	TGFb inhibitor inconclusive, HT1080 IDH1KD tx inconclusive, TDP1 cell CPT inconclusive, DT40 TDP1 no CPT 9.2µM
COc1ccc(C(=O)N2CCC(C)(C(=O)NS(=O)(=O)C3CC3)C2)cc1F (configuration not stated)	TGFb inhibitor inconclusive, HT1080 IDH1KD tx inconclusive
CCOC(=O)c1ccc(NC(=O)CSc2nc(-c3ccc(F)cc3)cc(C(F)(F)F)c2C#N)cc1	TDP1 cell CPT inconclusive, DT40 TDP1 no CPT inconclusive (no result: HT1080 IDH1KD tx, HT1080NT lethal)
COc1ccc(N2C(=O)C(Cl)=C(N3CCOCC3)C2=O)cc1	DT40 TDP1 no CPT 29.1µM, HT1080NT lethal inconclusive
COc1ccc(NS(=O)(=O)c2ccc(C)c(C(=O)NCC(c3ccco3)N(C)C)c2)cc1 (configuration not stated)	TDP1 cell CPT inconclusive
O=C(c1cc(COc2c(F)cccc2F)on1)N1CCC(c2ccccc2F)C1 (configuration not stated)	DT40 TDP1 no CPT inconclusive
Clc1ccc2ncc(-c3nnnn3-c3ccccc3)c(-c3ccccc3)c2c1	TGFb inhibitor inconclusive, HT1080 IDH1KD tx inconclusive, TDP1 cell CPT inconclusive, DT40 TDP1 no CPT inconclusive, HT1080NT lethal 21µM
Cc1ccc(CNC(=O)C(C)n2ccc3cc(S(=O)(=O)N4CCCC4)ccc32)cc1 (configuration not stated)	TDP1 cell CPT inconclusive, DT40 TDP1 no CPT 0.461µM (no result: HT1080 IDH1KD tx, HT1080NT lethal)
CCn1c(SCC(=O)NC2CC2)nnc1-c1ccc(C)cc1	none
O=C(NCc1ccncc1)c1cnn(-c2nccc(-c3cccs3)n2)c1C1CC1	none (no result: TGFb inhibitor, HT1080 IDH1KD tx, HepG2 tox, HT1080NT lethal)
O=C1/C(=C\c2cccc(O)c2)SC(=S)N1Cc1ccccc1	TGFb inhibitor inconclusive, TDP1 cell CPT inconclusive, DT40 TDP1 no CPT inconclusive
O=C(NCCCN1CCOCC1)C(=O)N/N=C/c1c(Cl)cccc1Cl	none
Cn1nc(C(C)(C)C)cc1C(=O)N1CCC(C)(C(=O)NS(=O)(=O)C2CC2)C1 (configuration not stated)	HT1080NT lethal inconclusive
CC(O)C(NS(=O)(=O)c1ccc(Cl)cc1)C(=O)OCC(=O)c1ccc2c(c1)NC(=O)CO2 (configuration not stated)	none

Screens deposited in PubChem by National Center for Advancing Translational Sciences (NCATS).
